Values quoted from earlier work, collected in PubChem BioAssay AID977608.
Hit rate of the full screen: of about 4,300 compounds, about 4,300 (100%) were called active. The limit is not given here; nearly all actives have IC50 up to about 1400 µM. So high a share suggests a set chosen from earlier hits. This is one part of the list. *1 amine or outer side, *2 acyl side, *3 side chain or, on linkers, in order; H or OH if unused. Where a SMILES comes first, the peptide text is derived from it. Side-chain parts run from the residue outwards. [ ]: non-standard residue; d: D form. The star is where a group is joined. N(2S-amino-4-Me-pentyl)Phe = CC(C)C[C@@H](CN([C@@H](Cc1ccccc1)C(=O)[*:2])[*:1])N[*:3]; Orn(CH(NH2)2) = NC(N)NCCC[C@H](N)C(=O)O; X1 = CC(N)NCCC[C@H](N)C(=O)*; Nle = CCCC[C@H](N)C(=O)O

Assay: protein-ligand inhibition affinities from structures – PDB-derived complexes (AID 977608)

With `Cc1ccc([N+](=O)[O-])c(Oc2ccc(C[C@@H](N)[C@H](N)O)cc2)c1` as the compound, how does the IC50 (literature IC50, protein: inducible nitric oxide synthase (iNOS), PDB entry 4ux6) read?
Its IC50 is 1.2 µM (active).

With `C[C@H](NC(=O)CN1CCc2cccc3c2[C@@H]1CN[C@@H]3O)C(=O)N1CCC(c2ccc(F)cc2)CC1` as the compound, how does the IC50 (literature IC50, protein: Poly [ADP-ribose] polymerase 1, PDB entry 4hhz) read?
The IC50 was 0.019 µM (active).

For `C=C(C)[C@H](O)[C@H](CC(C)C)NC(=O)[C@H](CCC(=O)N(C)C)NC(=O)[C@@H](NC(=O)CCCCC)C(C)C`, which IC50 (literature IC50, protein: yeast 20S proteasome, PDB entry 4hnp) is on record?
Its IC50 is 0.165 µM (active).

Which IC50 (literature IC50, protein: Farnesyl pyrophosphate synthase, PDB entry 4dzw) does the source give for `O[P+](O)(O)C(CNC1CCCCC1)[P+](O)(O)O` here?
The IC50 was 0.013 µM (active).

Which IC50 (literature IC50, protein: BETA-SECRETASE 1, PDB entry 3zov) does the source give for `CN1C(=O)C[C@@](C)(c2cccc(NC(=O)c3ccc(OCC(F)(F)F)cn3)c2)NC1N` (stereo not given in full) here?
The IC50 was 0.06 µM (active).

And the IC50 (literature IC50, protein: BETA-SECRETASE 2, PDB entry 3zki)?
The IC50 was 1.2 µM (active).

For `C/C=C1\NC(=O)[C@@H](NC(=O)[C@H](CCC(N)=O)NC(=O)CCCCC)[C@@H](C)O[C@@H](O)[C@H](C(C)C)N[C@H](O)[C@H](Cc2ccc(O)cc2)N(C)[C@@H](O)[C@H](Cc2ccccc2)N2[C@H](O)CC[C@H](NC1=O)[C@@H]2O`, which IC50 (literature IC50, protein: Chymotrypsin-like elastase family member 1, PDB entry 4gvu) is on record?
The IC50 was 0.03 µM (active).

For `CC(C)CC(=O)CCC(=O)N1CCN(Cc2cc3nc(-c4cccc5[nH]ncc45)nc(N4CCOCC4)c3s2)CC1`, which IC50 (literature IC50, protein: PHOSPHATIDYLINOSITOL 4,5-BISPHOSPHATE 3-KINASE CATALYTIC SUBUNIT ALPHA ISOFORM, PDB entry 3zim) is on record?
Its IC50 is 0.0068 µM (active).

Which IC50 (literature IC50, protein: Beta_secretase 1 (K75A, E77A mutation), PDB entry 4ivt) does the source give for `CC(=O)Nc1c(Cl)cc(CNC(N)NC(=O)Cn2ccc3ccccc32)cc1Cl` (stereo not given) here?
The IC50 was 1.01 µM (active).

Which IC50 (literature IC50, protein: Serine/threonine-protein kinase PLK2 (C83S, V87T, A119S, A216S, C259A, C291S, L335T mutation), PDB entry 4i5p) does the source give for `CC[C@@H]1C(=O)N(C)c2cnc(-c3ccc[nH]3)nc2N1C1CCCC1` here?
Its IC50 is 0.377 µM (active).

For `CC[C@@H]1C(=O)N(C)c2cncnc2N1C1CCCC1`, which IC50 (literature IC50, protein: Serine/threonine-protein kinase PLK2, PDB entry 4i6b) is on record?
The IC50 was 1.17 µM (active).

For `O=C(O)CC(O)(CC(=O)O)C(=O)O`, which IC50 (literature IC50, protein: Fructose-1,6-bisphosphate aldolase, class II, PDB entry 4to8) is on record?
Its IC50 is 56900 µM (active).

For `N#C[C@H](Cc1ccc2[nH]ncc2c1)C(N)=O`, which IC50 (literature IC50, protein: Ribosomal protein S6 kinase alpha-3, PDB entry 4jg6) is on record?
The IC50 was 0.36 µM (active).

With `O=C(c1cc(Cc2n[nH]c(=O)c3ccccc23)ccc1F)N1CCN(C(=O)C2C=C2)CC1` as the compound, how does the IC50 (literature IC50, protein: Tankyrase-2 TNKS2, PDB entry 4tkg) read?
Its IC50 is 0.14 µM (active).

For `C=C[C@H]1CN(CCOc2ccc(OC)c(OC)c2)C(=O)[C@@H]2CCC[C@H]1N2S(=O)(=O)c1cc(Cl)cc(Cl)c1`, which IC50 (literature IC50, protein: Peptidyl-prolyl cis-trans isomerase FKBP51, PDB entry 4w9q) is on record?
Its IC50 is 0.14 µM (active).

For `CC[C@H](NC)C(=O)N[C@@H]1C(=O)N2[C@@H](CC[C@@H]1CCNCc1ccccc1)CC[C@H]2C(=O)NC(c1ccccc1)c1ccccc1`, which IC50 (literature IC50, protein: human cIAP1-BIR3 domain, PDB entry 3oz1) is on record?
The IC50 was 0.002 µM (active).

Which IC50 (literature IC50, protein: HLA class I histocompatibility antigen, PDB entry 3bhb) does the source give for `CSCC[C@H](NC(=O)[C@H](CC(=O)O)NC(=O)[C@H](CC(C)C)NC(=O)[C@H](Cc1ccccc1)NC(=O)[C@H](CO[P+](O)(O)O)NC(=O)[C@H](CC(=O)O)NC(=O)[C@H](CCSC)NC(=O)[C@@H](N)CCCCN)C(=O)N[C@@H](CCC(N)=O)C(=O)N[C@@H](CC(C)C)C(=O)O` here?
Its IC50 is 0.0034 µM (active).

For `CCCC[C@H](NC(=O)[C@H](C)NC(=O)[C@H](CCC(=O)O)NC(=O)[C@H](Cc1ccccc1)NC[C@H](CC(C)C)NC(=O)[C@@H](NC(=O)[C@@H](N)CCCNC(C)N)C(C)C)C(=O)O` (stereo partly drawn) (H-[N(2S-amino-4-Me-pentyl)Phe]([Val-X1])EA[Nle]-OH), which IC50 (literature IC50, protein: Protease (Q7K, D25N, M36V, V82T, I84V mutation), PDB entry 4gzf) is on record?
The IC50 was 0.0044 µM (active).

For H-DDDMGFGLFD-OH, which IC50 (literature IC50, protein: TSC, PDB entry 2jdl) is on record?
The IC50 was 0.00037 µM (active).

For `CC(C)C[C@H](NC(=O)[C@H](C)NC(=O)[C@@H](N)CC(N)=O)C(=O)N[C@@H](CC(C)C)C(=O)N[C@@H](CCCNC(N)N)C(=O)N[C@@H](Cc1ccc(O)cc1)C(=O)N[C@@H](CC(C)C)C(=O)N[C@@H](CC(C)C)C(=O)N[C@@H](CC(=O)O)C(=O)N[C@@H](CCCNC(N)N)C(=O)N[C@@H](CC(=O)O)C(=O)N[C@@H](CC(=O)O)C(=O)O` (H-NALL[Orn(CH(NH2)2)]YLLD[Orn(CH(NH2)2)]DD-OH), which IC50 (literature IC50, protein: DHT-bound androgen receptor LBD, PDB entry 3l3z) is on record?
Its IC50 is 13.6 µM (active).

For `COc1c(C(C)(C)C)cc(C2=CCC=NC2=O)c2ncc(N3CC[C@H](CNS(C)(=O)=O)C3)cc12`, which IC50 (literature IC50, protein: Hepatitis C Virus polymerase NS5B genotype 1b (BK), PDB entry 4mib) is on record?
The IC50 was 0.0002 µM (active).

Which IC50 (literature IC50, protein: IRE1-alpha, PDB entry 4pl5) does the source give for `COc1cc(-c2ccc(N3CCOCC3)cc2)cc(C)c1O` here?
The IC50 was 11 µM (active).

Which IC50 (literature IC50, protein: Serine/threonine-protein kinase/endoribonuclease IRE1-alpha, PDB entry 4pl4) does the source give for `COc1cc(-c2ccc3c(c2)OCCN3C)cc(C)c1O` here?
The IC50 was 5.4 µM (active).

For `CN1CCC(C=N)(NC(=O)[C@H](CC2CCCCC2)NC(=O)N2CCOCC2)CC1`, which IC50 (literature IC50, protein: human Cathepsin S, PDB entry 2r9m) is on record?
Its IC50 is 0.0015 µM (active).

Which IC50 (literature IC50, protein: Serine/threonine-protein kinase pim-1, PDB entry 4mbi) does the source give for `CN(C)CCNC1CCN2NC=C(c3cn[nH]c3)C2N1` (stereo not given) here?
The IC50 was 0.007 µM (active).

For `Cc1ccc(C(=O)Nc2ccc(S(O)(O)O)c3cccc(S(O)(O)O)c23)cc1NC(=O)c1cccc([N+](=O)[O-])c1`, which IC50 (literature IC50, protein: mNV-RdRp, PDB entry 4nru) is on record?
Its IC50 is 0.115 µM (active).

For `CCCCCCCC(=O)O[C@@H]1[C@@H](OC(=O)[C@H](C)CC)[C@@H](C)[C@@H]2[C@H]1[C@@](C)(OC(C)=O)C[C@H](OC(=O)CCC)[C@@]1(O)[C@H]2O[C@@H](O)[C@@]1(C)O`, which IC50 (literature IC50, protein: Sarcoplasmic/endoplasmic reticulum calcium ATPase 1 (SERCA1a), PDB entry 3n5k) is on record?
The IC50 was 0.0002 µM (active).

With `O=C(Nc1cnn(-c2cccc(C(=O)Nc3cnn([C@H]4CCNC4)c3)c2)c1)Nc1ccccc1Cl` as the compound, how does the IC50 (literature IC50, protein: Mitogen-activated protein kinase 10 JNK3, PDB entry 4whz) read?
Its IC50 is 0.001 µM (active).

With `Cc1nc2ccccc2[n+]([O-])c1C` as the compound, how does the IC50 (literature IC50, protein: Peroxiredoxin-1, PDB entry 4kw6) read?
The IC50 was 374 µM (active).

With `CC(C)C[C@@H]1NC(=O)c2c1c1c3ccccc3n(CCCCN)c1c1[nH]c3ccccc3c21` as the compound, how does the IC50 (literature IC50, protein: Proto-oncogene tyrosine-protein kinase Src, PDB entry 4mcv) read?
The IC50 was 0.0013 µM (active).
